Source: PubChem
Tb PYK inh – qHTS of Trypanosoma Brucei Inhibitors; AID 624173, 2012; Potency, µM (doses to about 76.8 µM), without a hit: at the top dose activity, negative = inhibition, hits mostly inhibitors; TbPYK enzyme, Kinase-Glo Plus ATP luminescence, 45 min; 410,000 tested, 0.12% active; further: potency means the concentration at half of the fitted maximal effect; on the % scale 0 is the no-effect control and ±100 the full control effect; nearly all actives have a fitted effect of over 50% in size
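Readout: single end-point luminescence (Kinase-Glo Plus, 10 min). Reaction conditions were TbPYK/substrate plus 130 uM ADP, 45 min at RT, pH 7.2 TEA buffer. No-enzyme wells served as controls, and data were normalized before concentration-response fitting.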
LmPK inhibitor – qHTS Assay for Inhibitors of Leishmania Mexicana Pyruvate Kinase (LmPK); Potency, µM (highest dose often 57.5 µM), for the others: at the highest dose activity change, negative = inhibition, most hits filed as inhibitors; 290,000 tested, 0.37% active; Q27686; purified LmPK, Kinase-Glo ATP luminescence, 1 h; further: potency means the concentration at half of the fitted maximal effect; on the % scale 0 is the no-effect control and ±100 the full control effect
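0.1 nM LmPK, 0.5 mM PEP, 0.1 mM ADP; 50 mM imidazole pH 7.2, 7 mM MgCl2, 50 mM KCl; 1 h RT. Kinase-Glo luminescence readout, normalized to no-enzyme (full inhibition) and uninhibited wells.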
FBPA Giardia inh – qHTS Assay for Inhibitors of Fructose-1,6-bisphosphate Aldolase from Giardia Lamblia; A8B2U2; purified Giardia FBPA; Potency, µM (titrated, usually from 59.6 µM), for the others: at the top dose activity, negative = inhibition, most hits filed as inhibitors; 290,000 tested, 0.71% active; AID 2451, 2010; further: potency means the concentration at half of the fitted maximal effect; on the % scale 0 is the no-effect control and ±100 the full control effect; nearly all actives have a fitted effect of over 55% in size
Target sequence (A8B2U2 whole entry, looked up): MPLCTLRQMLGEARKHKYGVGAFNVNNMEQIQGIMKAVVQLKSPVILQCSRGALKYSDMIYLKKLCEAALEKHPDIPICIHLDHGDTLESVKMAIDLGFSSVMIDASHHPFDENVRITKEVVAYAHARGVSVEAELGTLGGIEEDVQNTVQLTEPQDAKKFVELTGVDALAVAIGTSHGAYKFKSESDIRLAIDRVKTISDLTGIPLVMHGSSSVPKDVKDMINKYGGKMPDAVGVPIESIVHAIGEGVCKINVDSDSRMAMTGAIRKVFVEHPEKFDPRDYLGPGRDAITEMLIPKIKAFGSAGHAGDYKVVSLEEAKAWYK
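Giardia FBPA (40 nM reagent) was preincubated 10 min at RT with compound (up to 57.5 uM final), then substrate plus GAPDH/TPI/NAD/arsenate coupling system with diaphorase/resazurin was added; resorufin fluorescence (525/598 nm) was read after 20 min.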
Sm TGR inh – qHTS Assay for the Inhibitors of Schistosoma Mansoni Peroxiredoxins; purified TGR, DTNB reduction, TNB absorbance 405 nm; 360,000 tested, 3% active; Potency, µM (series often up to 114 µM), for the others: at the highest dose activity change, negative = inhibition, hits mostly inhibitors; Schistosoma mansoni thioredoxin glutathione reductase (TGR), Q962Y6; AID 485364, 2010; further: potency means the concentration at half of the fitted maximal effect; on the % scale 0 is the no-effect control and ±100 the full control effect; nearly all actives have a fitted effect of over 60% in size
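First, TGR (20 nM dispensed) and NADPH were mixed with compound. Second, a 15 min room-temperature incubation followed. Third, further NADPH and then DTNB were added to start the reaction. Finally, TNB absorbance was monitored kinetically.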
Shiga toxin inh – A qHTS for Small Molecule Inhibitors of Shiga Toxin; Vero cells, Shiga toxin protein synthesis inhibition reporter; inhibition, % at 38.7 µM; 290,000 tested, 9.2% active; in the data active means inhibition mostly above about 28%, no sharp cut-off; inactive means mostly below about 43%; further: 0% is about no effect
Cycloheximide cs – Cycloheximide Counterscreen for Small Molecule Inhibitors of Shiga Toxin. cell reporter, cycloheximide protein synthesis inhibition counterscreen. max response, %. 300,000 tested, 12% active; in the data active means max response mostly above about 13%, no sharp cut-off; inactive means mostly below about 14%; further: read at 38.3 µM for the half of the compounds with a filed dose; 0% is about no effect
* hit, by the source's call; ? = inconclusive; · = no result shown; + = active, no number; [ ] = remark or other dose. This excerpt belongs to a sample that is enriched for hits. Unless noted, the call rests on the fitted dose curve; in most records, active means well fitted curve in the direction sought with a large enough effect; inconclusive means small, poorly fitted or top-dose-only effect, or another doubt; inactive means no such curve, though single readings can be large; an effect the other way counts as inactive or inconclusive.

SMILES | Tb PYK inh | LmPK inhibitor | FBPA Giardia inh | Sm TGR inh | Shiga toxin inh | Cycloheximide cs
Cc1ccc2[nH]c(CSc3nnc(NC(=O)COc4ccccc4)s3)cc(=O)c2c1 | -6% | · | · | 4% | · | ·
O=C(CNc1cccc2ccccc12)N/N=C/C(Br)=C/c1ccccc1 | -5% | 4% | -8% | 0% | -8 | -2
CCN(CC)CCOC(=O)c1cccnc1 | 2% | · | · | · | · | ·
COc1ccc(-c2csc(NC(=O)c3ccccc3S(C)(=O)=O)n2)cc1 | -2% | 1% | -1% | -5% | -9 | -1
Cc1onc(C(=O)Nc2ccc(OC(F)(F)F)cc2)c1[N+](=O)[O-] | 1% | -1% | · | -10% | 89* | 57*
Cc1nnsc1C(=O)NC1CCCc2c1cnn2-c1ccc(C(C)(C)C)cc1 (stereo not drawn) | 5% | 7% | -3% | 2% | 28 | 5
Cc1ccc2c(c1)c1nnc(SCC(=O)NC3CC3)nc1n2C | · | -9% | -6% | 4% | -10 | -7
Cc1cccc(N=C/C(C(=O)C(F)(F)F)=C(\O)c2ccco2)c1 | -9% | -5% | 19% | -2% | -5 | -1
CC12C=CC(=O)C=C1[C@@H](F)CC1C2C(O)CC2(C)C1CC[C@]2(O)C(=O)CO (stereo partly drawn) | 2% | · | -2% | · | 33 | 3
C(=N\n1cnnc1)/c1cccc(OCCOc2ccccc2)c1 | 0% | -7% | -7% | -2% | 94* | 20*
Cc1ccc(C(C)C)c(OCC(=O)NCC2(N(C)C)CCCCC2)c1 | -4% | · | · | 0% | · | ·
CCOc1ccc(-n2nc3ccc(NC(=O)c4ccc(-c5cccc(Cl)c5)o4)cc3n2)cc1 | -1% | · | · | ? | · | ·
CC(C)C(=O)Nc1nnc(-c2ccco2)s1 | -5% | -4% | 1% | -4% | 95* | 29*
CC1CCCCN1C(=O)Cn1c(=O)n(-c2ccc(Cl)cc2)c(=O)c2c3c(sc21)CCC3 (stereo not drawn) | -2% | · | · | 3% | · | ·
Cc1ccc2c(c1)c1c(c(=O)n(-c3ccccc3)c(=O)n1CC(=O)N1CCCC1)n2C | -5% | · | · | 13% | · | ·
CCOC(=O)C(c1ccccc1)C(Nc1ccc(F)cc1)c1ccccn1 (stereo not drawn) | 2% | 14% | 3% | -10% | -1 | -2
COc1cc(CN2CCN(C(=O)c3ccc(-c4ccccc4)cc3)CC2)cc(OC)c1OC | 4% | -2% | 3% | 1% | 98* | 19*
CC(=O)c1ccc(NC(=O)c2nn(C)c3c2COc2ccccc2-3)cc1 | 1% | · | · | -2% | · | ·
CCOC(=O)CNC(=O)O[C@@H]1C(=O)c2cc(OC)ccc2O[C@H]1c1ccc(OC)c(Br)c1 | · | · | -1% | · | · | ·
COC(=O)[C@@H]1[C@@H](O)[C@]2(O)c3ccccc3O[C@]2(c2ccccc2)[C@H]1c1ccccc1 | · | · | -2%[12.9 µM] | · | · | ·
CCOc1ccc(NC(=O)Cn2cc(C(=O)c3ccc(OCC)cc3)c(=O)c3cc4c(cc32)OCCO4)cc1 | -5% | · | · | -5% | · | ·
Cc1c(C(=O)N2CCc3ccccc3C2)oc2ccccc12 | 1% | 1% | · | 0% | 74* | 39*
COC(=O)c1cc2ccccc2c(=O)s1 | 0% | -4% | 5% | -2% | 9 | 15*
COc1ccccc1CNc1ncnc2ccc(-c3ccccc3OC)cc12 | · | · | 0% | · | · | ·
Cc1ccc(C(=O)c2c(C)oc3c2C(=O)C(=O)c2ccccc2-3)cc1 | 6% | 0% | 0.63µM* | ? | 4 | 18
SMILES | Tb PYK inh | LmPK inhibitor | FBPA Giardia inh | Sm TGR inh | Shiga toxin inh | Cycloheximide cs
Cc1ccc(C(=O)c2ccc(C(F)(F)F)cc2)cc1 | · | · | 2% | 8% | -3 | -4
CCCn1cnc2cc(NC(=O)c3cccs3)ccc21 | -6% | -17% | -5% | 6% | 51 | 29*
O=c1[nH]c(COc2ccccc2)nc2ccccc12 | 2% | -9% | 1% | 65% | 49* | 25*
CCN(CC)C(=O)c1cc2c(=O)oc3ccccc3c2s1 | -6% | -2% | -6% | 4% | 34* | 27*
Cc1ccc(S(=O)(=O)c2nc(-c3cccc(C)c3)oc2N2CCCCC2)cc1 | 2% | · | · | 20µM* | · | ·
Cc1ccc(S(=O)(=O)N2CCCCC2)cc1NC(=O)c1ccc2ccccc2n1 | -1% | -2% | -20% | -9% | 47* | 46*
CC(=O)C(/C=N/c1cc(-c2ccc(C)cc2)nn1-c1ccccc1)=C(\C)O | -3% | 5% | -4% | -1% | 93* | 56*
O=C(Nc1ccccc1F)c1ccn[nH]1 | 6% | 4% | 3% | 7% | 47* | 22*
Cc1cccc(/N=C/c2nc(-c3ccccc3Br)oc2O)n1 | 2% | 5% | -8% | 0% | 32 | 21*
C/C(=N\N(C)C)C1=C(O)c2ccccc2C1=O | -7% | -4% | 4% | -2% | 89* | 29*
c1ccc(-c2ccc(-c3nc(-c4cccnc4)no3)cc2)cc1 | -5% | 8% | 1% | 13%[11.4 µM] | 35 | 33*
COc1cc(CN2CCN(Cc3ccc(SC)cc3)CC2)cc(OC)c1O | -4% | -10% | ? | 10µM* | -5 | 3
CSc1oc(-c2ccco2)nc1S(=O)(=O)c1ccccc1 | -7% | 21% | -6% | 35µM* | 26 | 1
C[C@@H]1C(=O)O[C@H]2C[C@@]34[C@H]5C[C@@H](C(C)(C)C)[C@]36[C@@H](OC(=O)[C@@H]6O)O[C@@]4(C(=O)O5)[C@]21O | 4% | 6% | -4% | 0% | -7 | -6
NC(=O)c1cc2c3ccccc3ccn2c1-c1ccccc1 | -3% | -1% | ? | -15% | 94* | 52*
Cc1cc(NC(=O)C2CCCN(S(=O)(=O)c3cn(C)cn3)C2)ccc1Br (stereo not drawn) | 3% | · | · | 0% | · | ·
N/C(CC1CC1(Cl)Cl)=N\OC(=O)c1ccccc1 (stereo not drawn) | 5% | -1% | 3% | 2% | 71* | 45*
Nc1nnc(SCCCC(=O)c2ccc(Br)cc2)s1 | 5% | -1% | 0% | -1% | 67* | 58*
Nc1cc(Cl)ccc1C(=O)OCC(=O)N1CCOCC1 | 8% | 3% | 8% | -1% | 25 | 21*
COCCNC(=O)c1ccc2c3n(nc2c1)-c1ccc(C)cc1CO3 | -3% | -9% | 5% | 19% | 134* | 59*
C[C@H](NC(c1cccc2nc(O)c(O)nc12)P(=O)(O)O)c1ccc(Br)cc1 (stereo partly drawn) | · | · | 0% | · | -8 | -4
